# Laboratory results: PubChem BioAssay (NCATS)
# Inconclusive results are not listed. Where a call stands in place of a potency, no number is given. Values without a mark were called inactive. The source made the active and inactive calls. Calls follow the shape of the dose curve; as a rule, active = well fitted cell-killing curve with a large enough effect; inconclusive = small, poorly fitted or top-dose-only effect; inactive = no such curve, though single readings can be large or run the other way.
# Experiment: qHTS of pediatric cancer cell lines to identify multiple opportunities for drug repurposing: Primary screen for A673 cells (AID 1347092); also: nearly all actives have a fitted effect of over 45% in size
# Details: A673 Ewing sarcoma viability, CellTiter-Glo ATP luminescence, 48 h; series mostly up to 46 µM
# Summary of the method: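 A673 cells (500-1,000 cells/well in growth media) were pre-incubated 5 h at 37 degrees C, then exposed to compounds for 48 h. Viability was read as CellTiter-Glo luminescence; concentration-response curves came directly from the primary screen.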
# Potency is read from the fitted curve at half-maximal effect.
Structure (SMILES),Potency,"activity change, negative = cytotoxic"
CCCCCCCCCCCCCCCC(=O)OC[C@@H](NC(=O)C(Cl)Cl)[C@H](O)c1ccc([N+](=O)[O-])cc1,inactive,
Cn1cc(C[C@@H](N)C(=O)O)c2ccccc21,inactive,
Cc1cc(-c2nnc3n2CCCCC3)c(C)n1-c1ccccc1,inactive,
O=[N+]([O-])c1cn2c(n1)OC[C@@H](OCc1ccc(OC(F)(F)F)cc1)C2,inactive,
N[C@H]1CN(c2c(F)cc3c(=O)c(C(=O)O)cn(C4C[C@@H]4F)c3c2Cl)CC12CC2 (some centres undefined),inactive,
C=CC1=C(C(=O)O)N2C(=O)[C@@H](NC(=O)C(=NO)c3csc(N)n3)[C@H]2SC1,inactive,
C[C@@H](Cc1cc2c(c(C(N)=O)c1)N(CCCO)CC2)NCCOc1ccccc1OCC(F)(F)F,inactive,
C[C@H]1COc2c(N3CCN(C)CC3)c(F)cc3c(=O)c(C(=O)O)cn1c23,inactive,
CCNC(=O)c1cc2c(-c3cc(OCCN4CCCC4)c(Cl)cc3Cl)nc(N)nc2s1,1.18 µM (active),
COC(=O)[C@H](CCCN=C(N)N)NS(=O)(=O)c1ccc(C)cc1,inactive,
CCCNS(=O)(=O)Nc1ncnc(OCCOc2ncc(Br)cn2)c1-c1ccc(Br)cc1,inactive,
Cn1cc(C=CC(=O)c2cccc(F)c2)cc1C=CC(=O)NO,9.35 µM (active),
C[C@@H]1CC[C@@]2(OC1)OC1CC3C4CC=C5CC(O)CCC5(C)C4CCC3(C)C1[C@@H]2C (some centres undefined),inactive,
CCN1CCN(C(=O)N[C@H](C(=O)N[C@@H]2C(=O)N3C(C(=O)O)=C(CSc4nnnn4C)CS[C@@H]23)c2ccc(O)cc2)C(=O)C1=O,,6.36% [at 9.22 µM]
